Test results taken from PubChem BioAssay.
The source made the active and inactive calls. Unless noted, the rule behind the calls is not given here.

Assays:
[1] = A549 cell viability effects, profiling panel, calcein-AM fluorescence, 48 h, basal (AID 1162); details: higher = more signal; note: test concentration not given here
[2] = adipocyte viability effects, profiling panel, cell-based, 3T3-L1 adipocytes, calcein-AM fluorescence, 48 h, basal (AID 1163); details: 3T3-L1 adipocytes viability, higher = more signal; note: test concentration not given here
[3] = HepG2 cell viability effects, profiling panel, calcein-AM fluorescence, 48 h, basal (AID 1164); details: higher = more signal; note: test concentration not given here
[4] = MM1S cell viability effects, profiling panel, calcein-AM fluorescence, 48 h, basal (AID 1165); details: higher = more signal;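 note: viability of MM1S multiple myeloma cells under basal unstimulated conditions; test concentration not given here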
[5] = basal RPMI8226 viability, no added stimulus, profiling panel, cell-based, calcein-AM fluorescence, 48 h, PK04 Diversity Set (AID 1166); details: RPMI8226 myeloma viability, higher = more signal;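 note: cells grown under basal conditions without added stimulus; test concentration not given here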
[6] = basal HepG2 mitochondrial membrane potential changes, profiling panel, cell-based, JC-1 fluorescence, 24 h, 100 nL compound (AID 1167); details: higher = more signal; note: test concentration not given here
[7] = basal 3T3-L1 adipocyte mitochondrial potential changes, profiling panel, cell-based, JC-1 fluorescence, 3T3-L1 adipocytes, 24 h, 100 nL compound (AID 1168); details: JC-1 mitochondrial fluorescence, higher = more signal, called active from +8 up or from −8 down; note: test concentration not given here
[8] = basal RPMI8226 mitochondrial membrane potential changes, profiling panel, cell-based, JC-1 fluorescence, 24 h, 100 nL compound (AID 1169); details: RPMI8226 myeloma, JC-1 mitochondrial potential fluorescence, higher = more signal; note: test concentration not given here
[9] = basal MM1S mitochondrial membrane potential changes, profiling panel, cell-based, JC-1 fluorescence, 24 h, 100 nL compound (AID 1170); details: higher = more signal; note: test concentration not given here
[10] = A549 lung cancer cell viability effects, profiling panel, resazurin fluorescence, 24 h, PK04 Diversity Set (AID 1171); details: higher = more signal, called active from +8 up or from −8 down; note: test concentration not given here
[11] = HepG2 liver cancer cell viability effects, profiling panel, resazurin fluorescence, 24 h, PK04 Diversity Set (AID 1172); details: higher = more signal; note: test concentration not given here
[12] = basal S. cerevisiae growth modulation, no modifier, primary screen, OD600, strain BY4716, 24 h, basal condition (AID 1173); details: OD600, 24 h, higher = more signal, called active from +8 up or from −8 down
[13] = MM1S myeloma cell viability, profiling panel, resazurin fluorescence, basal, 24 h, PK04 Diversity Set (AID 1174); details: higher = more signal, called active from +8 up or from −8 down;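 note: MM1S multiple myeloma cell line; test concentration not given here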
[14] = biological target: Dihydroorotate dehydrogenase (quinone), mitochondrial (Plasmodium falciparum (isolate 3D7)) (UniProt Q08210); experiment: PfDHODH enzyme inhibitors, primary screen, biochemical, C-terminal His tag, absorbance 600 nm (AID 1175); details: DCIP absorbance 600 nm, higher = more signal, called active from +8 up or from −8 down;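 note: recombinant parasite enzyme with a five histidine tag at its C terminus; test concentration not given here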
[15] = P. aeruginosa biofilm formation inhibitors, primary screen, strain PAO1, LB-PBS medium, absorbance 600 nm (AID 1176); note: test concentration not given here; details: P. aeruginosa PAO1 growth/biofilm, A600, 12 h; higher = more signal
[16] = S. cerevisiae RM11-1a growth modifiers, primary screen, strain RM11-1a, OD600, basal, 24 h (AID 1177); details: OD600, 24 h, higher = more signal, called active from +8 up or from −8 down;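 note: cultures grown under basal conditions with no added stressor; test concentration not given here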
[17] = E. coli acrAB mutant growth effects, primary screen, E. coli filamentation inducers, strain DRC39, OD650, 24 h (AID 1178); details: higher = more signal, called active from +8 up or from −8 down;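 note: growth measured as culture turbidity by optical density at 650 nm; test concentration not given here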
[18] = E. coli acrAB mutant growth effects, primary screen, E. coli filamentation inducers, strain DRC39, OD650, 48 h (AID 1179);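 note: screen aims at cell division blockers that make cells filament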; details: E. coli DRC39 delta-acrAB growth, higher = more signal, called active from +8 up or from −8 down
[19] = RPMI8226 myeloma cell viability, profiling panel, resazurin fluorescence, basal, 24 h, PK04 Diversity Set (AID 1180); details: higher = more signal;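 note: RPMI8826 multiple myeloma cell line at 5000 cells per well; test concentration not given here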
[20] = biological target: E3 ubiquitin-protein ligase XIAP (Homo sapiens) (UniProt P98170); experiment: XIAP binders, primary screen, biophysical, small-molecule microarray, fluorescence 635 nm (AID 1181); details: small-molecule microarray binding, higher = more signal;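 note: score merges 667 nm emission and signal to noise over triplicate slides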
Chain of E3 ubiquitin-protein ligase XIAP (Homo sapiens) (P98170 whole entry, looked up): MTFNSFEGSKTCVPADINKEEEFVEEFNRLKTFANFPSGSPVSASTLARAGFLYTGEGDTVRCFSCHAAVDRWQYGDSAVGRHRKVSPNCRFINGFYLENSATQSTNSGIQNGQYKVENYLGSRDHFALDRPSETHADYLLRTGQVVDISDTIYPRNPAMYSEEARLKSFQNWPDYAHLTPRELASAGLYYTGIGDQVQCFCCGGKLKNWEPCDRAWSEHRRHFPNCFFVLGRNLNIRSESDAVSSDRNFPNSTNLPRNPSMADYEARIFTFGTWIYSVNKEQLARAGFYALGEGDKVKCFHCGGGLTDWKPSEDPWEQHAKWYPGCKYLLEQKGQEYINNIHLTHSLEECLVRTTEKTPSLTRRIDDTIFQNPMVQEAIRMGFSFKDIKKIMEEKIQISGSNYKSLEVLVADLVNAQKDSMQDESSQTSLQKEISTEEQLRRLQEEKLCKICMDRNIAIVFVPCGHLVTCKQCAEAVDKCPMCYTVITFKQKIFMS

Chain of Dihydroorotate dehydrogenase (quinone), mitochondrial (Plasmodium falciparum (isolate 3D7)) (Q08210 whole entry, looked up): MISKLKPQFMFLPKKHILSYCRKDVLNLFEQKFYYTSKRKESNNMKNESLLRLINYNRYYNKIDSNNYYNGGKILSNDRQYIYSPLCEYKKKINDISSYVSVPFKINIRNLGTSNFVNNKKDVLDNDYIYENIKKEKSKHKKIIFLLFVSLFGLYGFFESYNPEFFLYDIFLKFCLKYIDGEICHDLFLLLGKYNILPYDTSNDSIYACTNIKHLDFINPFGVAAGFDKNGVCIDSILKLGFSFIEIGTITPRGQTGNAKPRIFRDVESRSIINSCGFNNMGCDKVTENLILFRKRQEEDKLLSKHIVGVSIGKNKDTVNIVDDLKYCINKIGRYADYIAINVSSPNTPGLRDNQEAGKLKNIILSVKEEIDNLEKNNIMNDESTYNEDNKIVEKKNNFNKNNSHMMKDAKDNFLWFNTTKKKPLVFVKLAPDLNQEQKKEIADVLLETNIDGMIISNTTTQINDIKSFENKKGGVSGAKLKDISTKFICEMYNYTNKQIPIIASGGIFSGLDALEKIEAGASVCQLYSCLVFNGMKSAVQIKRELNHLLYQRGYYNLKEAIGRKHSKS

Row | SMILES | z-score [1] | z-score [2] | z-score [3] | z-score [4] | z-score [5] | z-score [6] | z-score [7] | z-score [8] | z-score [9] | z-score [10] | z-score [11] | z-score [12] | z-score [13] | composite z-score [14] | z-score [15] | z-score [16] | z-score [17] | z-score [18] | z-score [19] | composite z-score [20]
1 | COc1ccc([Si](C)(C)[C@H]2[C@H](CCn3cc([C@H](O)c4ccccc4)nn3)O[C@@]3(C(=O)N(Cc4cccc(N5CCC5=O)c4)c4ccccc43)[C@@H]2C)cc1 | 0.692 | 1.3 | 1.57 | 0.739 | -1.32 | 0.906 | -0.336 (inactive) | -1.15 | -0.948 | -0.323 (inactive) | 0.429 | -1.53 (inactive) | -0.85 (inactive) | -1.21 (inactive) | 1.59 (inactive) | -0.101 (inactive) | 0.898 (inactive) | 1.02 (inactive) | 0.388 | 0.166
2 | COC(=O)c1ccc(OC)c(/C=C\CC(OC(C)=O)c2ccccc2)c1 (stereo not given) | -1.01 | 0.386 | -0.753 | -1.4 | -2.39 | -0.995 | -1.15 (inactive) | -0.578 | 0.0862 | 0.519 (inactive) | 0.0209 | -1.17 (inactive) | -0.345 (inactive) | -3.79 (inactive) | -0.351 (inactive) | -0.639 (inactive) | 0.0847 (inactive) | -0.396 (inactive) | -1.1 | 0.0131
3 | COc1ccc([Si](C)(C)[C@@H]2[C@@H](CCn3cc([C@H](O)c4ccccc4)nn3)O[C@]3(C(=O)N(Cc4ccc(N5C(=O)c6cccc7cccc5c67)cc4)c4ccccc43)[C@H]2C)cc1 | -0.725 | 1.91 | -0.394 | -0.709 | -1.77 | 2.05 | 0.43 (inactive) | -0.964 | 0.209 | -1.92 (inactive) | -0.651 | -0.349 (inactive) | -1.66 (inactive) | -0.609 (inactive) | 0.65 (inactive) | -0.0915 (inactive) | 0.954 (inactive) | 0.453 (inactive) | -1.01 | -0.157
4 | C=CCC(OC(C)=O)[C@@H]1[C@@H](N(Cc2cccc3ccccc23)C(=O)c2cccc3ccccc23)c2cc(OCCCO)ccc2N1C(=O)c1ccc2ccccc2n1 (stereo not given in full) | -0.7 | 0.161 | -0.571 | -0.399 | -0.128 | 0.978 | -1.2 (inactive) | -0.133 | 0.248 | 0.0076 (inactive) | -0.0111 | -0.337 (inactive) | -0.388 (inactive) | -0.747 (inactive) | -0.334 (inactive) | -0.929 (inactive) | 0.854 (inactive) | 0.424 (inactive) | -0.0685 | -0.124
5 | NCCCCCNC(=O)[C@H]1C[C@H]2C(=O)NCC(=O)N2[C@H]1c1cccc(OCCO)c1 | 1.5 | 0.118 | 0.79 | 0.892 | 0.857 | 0.538 | 1.18 (inactive) | -0.164 | -0.158 | 0.547 (inactive) | 0.871 | -0.0725 (inactive) | 0.998 (inactive) | -0.355 (inactive) | -0.242 (inactive) | 0.0993 (inactive) | 1.07 (inactive) | 1.23 (inactive) | 0.616 | -0.119
6 | COc1ccc(CCNC(=O)[C@@H]2c3ccccc3C(=O)N(Cc3ccc(OC(F)(F)F)cc3)[C@H]2c2ccc(CO)cc2)cc1 | 0.843 | 0.614 | -1.01 | -2.39 | -1.99 | 1.14 | -0.0731 (inactive) | 0.118 | -0.23 | 0.619 (inactive) | 0.697 | -0.484 (inactive) | -0.0601 (inactive) | 0.274 (inactive) | 1.52 (inactive) | -0.419 (inactive) | -0.344 (inactive) | -1.06 (inactive) | 0.53 | -0.228
7 | COC(=O)[C@@]1(Cc2ccc(OC)cc2)[C@H]2c3cc(C(=O)N4CCCC4)n(Cc4cc(F)cc5c4OCOC5)c3C[C@H]2CN1C(=O)c1ccccc1 | -1.67 | -0.151 | -0.675 | -3.31 | -3.81 | 0.912 | -0.562 (inactive) | -0.753 | -2.72 | -1.5 (inactive) | -1.47 | 0.433 (inactive) | -5.86 (inactive) | -0.607 (inactive) | 0.687 (inactive) | -0.334 (inactive) | -1.32 (inactive) | -1.24 (inactive) | -3.53 | 0.389
8 | NCCCCCCNC(=O)[C@H]1C[C@H]2C(=O)NCC(=O)N2[C@H]1c1cccc(OCCO)c1 | 2.15 | -0.143 | 0.674 | -0.0318 | 0.554 | 2.48 | -0.194 (inactive) | -0.417 | 0.535 | 1.34 (inactive) | 0.583 | -1.42 (inactive) | 0.724 (inactive) | -0.42 (inactive) | -0.475 (inactive) | -0.689 (inactive) | 1.42 (inactive) | 1.61 (inactive) | 1.08 | 0.0785
